{"source": "the supplement of paper PMC8728848", "binders": {"B1": {"name": "GS7807Q-bfa-507-19-507 (Bacteroides fragilis) (protein)", "chain": "ASCNKFDDLNTNPDAATKVTAPMLATKLILNITQQGSAKNFVYHSMLSKQIAWSENASDEQYNLFGRTDFDGYTILTNCQKMVDAANEGDKDSYAALAKFMKAYKLFYKSLEVGDIPYSDALKGEEGVQKPKYDTQKEVMRQVLEDLEEAYTLFSSGSDFDGDPIFGGDTENWKKTVVAFELKVLTHLCKKDTDADLKVKERFARLVSSGSLMTSNADNFQLVYSNKAGQLYPFYYTQNKHSDYLMMSSVIIDNLKKFNDYRMFYYASPAKAQTDKGIKDSEWDAYLSIDPSDSYSNISVLYGKGEFCLANLRYTRVPEGEPLMRLSYAEQNFILAEGAVRGWISEDASTYYKKGIEASMNFIADNTPDKEEYTHGRTITQEYIQEYLAQPVIQLSGDKEKDLEMILLQRYLASFLQHPYDAYYDYRRTGYPVLPINPSTNLNTEKNKIPTRWMYPEAEFSYNPDNANEAVQRQYNGSDDVNKLMWILQ"}}, "test_in_all_cases": "glycan array binding signal (z-score within array); higher = stronger binding", "details_in_all_cases": "glycan notation: IUPAC condensed, linker removed", "key": {"[1]": {"target": "Gal(b1-4)GlcNAc(b1-3)Gal(b1-4)GlcNAc(b1-3)GalNAc", "summary_of_the_method": "(§1)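 The binding signal is a Z-score computed within each array and averaged over linkers. Arrays of the same protein sequence at different concentrations or buffers were also averaged together. Data originate from 3228 arrays in the Consortium for Functional Glycomics database, kept only where the protein sequence was available.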"}, "[2]": {"target": "Gal(b1-4)GlcNAc(b1-3)Gal(b1-4)GlcNAc(b1-3)[Gal(b1-4)GlcNAc(b1-3)Gal(b1-4)GlcNAc(b1-6)]GalNAc", "summary_of_the_method": "as §1"}, "[3]": {"target": "Gal(b1-4)GlcNAc(b1-3)Gal(b1-4)[Fuc(a1-3)]GlcNAc(b1-3)Gal(b1-4)[Fuc(a1-3)]GlcNAc", "summary_of_the_method": "as §1"}, "GalNAc(a1-3)GalNAc": {"target": "GalNAc(a1-3)GalNAc", "summary_of_the_method": "as §1"}, "GalNAc(b1-3)GlcNAc": {"target": "GalNAc(b1-3)GlcNAc", "summary_of_the_method": "as §1"}, "GalNAc(b1-4)GlcNAc": {"target": "GalNAc(b1-4)GlcNAc", "summary_of_the_method": "as §1"}, "GalNAc3S(b1-4)GlcNAc3S": {"target": "GalNAc3S(b1-4)GlcNAc3S", "summary_of_the_method": "as §1"}, "[4]": {"target": "GalNAc3S(b1-4)[Fuc(a1-3)]GlcNAc", "summary_of_the_method": "as §1"}, "[5]": {"target": "GlcA3S(b1-3)Gal(b1-4)GlcNAc(b1-3)Gal(b1-4)Glc", "summary_of_the_method": "as §1"}, "[6]": {"target": "GlcNAc(a1-4)Gal(b1-4)GlcNAc", "summary_of_the_method": "as §1"}, "[7]": {"target": "GlcNAc(a1-4)Gal(b1-4)GlcNAc(b1-3)Gal(b1-4)[Fuc(a1-3)]GlcNAc(b1-3)Gal(b1-4)[Fuc(a1-3)]GlcNAc", "summary_of_the_method": "as §1"}, "[8]": {"target": "GlcNAc(b1-3)Gal(b1-4)GlcNAc(b1-2)Man(a1-3)[GlcNAc(b1-3)Gal(b1-4)GlcNAc(b1-2)Man(a1-6)]Man(b1-4)GlcNAc(b1-4)[Fuc(a1-6)]GlcNAc", "summary_of_the_method": "as §1"}, "[9]": {"target": "GlcNAc(b1-3)Gal(b1-4)GlcNAc(b1-2)[GlcNAc(b1-3)Gal(b1-4)GlcNAc(b1-6)]Man(a1-6)[GlcNAc(b1-3)Gal(b1-4)GlcNAc(b1-2)Man(a1-3)]Man(b1-4)GlcNAc(b1-4)GlcNAc", "summary_of_the_method": "as §1"}, "[10]": {"target": "GlcNAc(b1-3)Gal(b1-4)GlcNAc(b1-3)Gal(b1-4)GlcNAc(b1-2)[GlcNAc(b1-3)Gal(b1-4)GlcNAc(b1-3)Gal(b1-4)GlcNAc(b1-6)]Man(a1-6)[GlcNAc(b1-3)Gal(b1-4)GlcNAc(b1-3)Gal(b1-4)GlcNAc(b1-2)Man(a1-3)]Man(b1-4)GlcNAc(b1-4)[Fuc(a1-6)]GlcNAc", "summary_of_the_method": "as §1"}, "[11]": {"target": "GlcNAc(b1-3)Gal(b1-4)GlcNAc(b1-3)Gal(b1-4)GlcNAc(b1-3)Gal(b1-4)GlcNAc(b1-3)Gal(b1-4)GlcNAc(b1-2)Man(a1-3)[GlcNAc(b1-3)Gal(b1-4)GlcNAc(b1-3)Gal(b1-4)GlcNAc(b1-3)Gal(b1-4)GlcNAc(b1-3)Gal(b1-4)GlcNAc(b1-2)Man(a1-6)]Man(b1-4)GlcNAc(b1-4)[Fuc(a1-6)]GlcNAc", "summary_of_the_method": "as §1"}, "[12]": {"target": "Man(a1-2)Man(a1-3)[Man(a1-6)]Man(a1-6)[Man(a1-2)Man(a1-3)]Man(b1-4)GlcNAc(b1-4)GlcNAc", "summary_of_the_method": "as §1"}, "[13]": {"target": "Man(a1-2)Man(a1-6)[Man(a1-3)]Man(a1-6)[Man(a1-2)Man(a1-2)Man(a1-3)]Man", "summary_of_the_method": "as §1"}, "Man(a1-6)Man": {"target": "Man(a1-6)Man", "summary_of_the_method": "as §1"}, "[14]": {"target": "Neu5Ac(a2-3)Gal(b1-3)GalNAc(b1-4)[Neu5Ac(a2-3)]Gal(b1-4)Glc", "summary_of_the_method": "as §1"}, "[15]": {"target": "Neu5Ac(a2-3)Gal(b1-3)[Fuc(a1-4)]GlcNAc(b1-3)Gal(b1-4)[Fuc(a1-3)]GlcNAc", "summary_of_the_method": "as §1"}, "[16]": {"target": "Neu5Ac(a2-3)Gal(b1-4)GlcNAc", "summary_of_the_method": "as §1"}, "[17]": {"target": "Neu5Ac(a2-3)Gal(b1-4)GlcNAc(b1-2)Man(a1-3)[GlcNAc(b1-4)][Neu5Ac(a2-3)Gal(b1-4)GlcNAc(b1-2)Man(a1-6)]Man(b1-4)GlcNAc(b1-4)GlcNAc", "summary_of_the_method": "as §1"}, "[18]": {"target": "Neu5Ac(a2-3)Gal(b1-4)GlcNAc(b1-2)Man(a1-3)[Neu5Ac(a2-3)Gal(b1-4)GlcNAc(b1-2)Man(a1-6)]Man(b1-4)GlcNAc(b1-4)GlcNAc", "summary_of_the_method": "as §1"}, "[19]": {"target": "Neu5Ac(a2-3)Gal(b1-4)GlcNAc(b1-2)[Neu5Ac(a2-3)Gal(b1-4)GlcNAc(b1-6)]Man(a1-6)[Neu5Ac(a2-3)Gal(b1-4)GlcNAc(b1-2)Man(a1-3)]Man(b1-4)GlcNAc(b1-4)GlcNAc", "summary_of_the_method": "as §1"}, "[20]": {"target": "Neu5Ac(a2-3)Gal(b1-4)GlcNAc(b1-3)GalNAc", "summary_of_the_method": "as §1"}, "[21]": {"target": "Neu5Ac(a2-3)Gal(b1-4)[Fuc(a1-3)]GlcNAc(b1-3)Gal(b1-4)GlcNAc", "summary_of_the_method": "as §1"}, "[22]": {"target": "Neu5Ac(a2-6)Gal(b1-4)GlcNAc(b1-2)Man(a1-3)Man(b1-4)GlcNAc(b1-4)GlcNAc", "summary_of_the_method": "as §1"}, "[23]": {"target": "Neu5Ac(a2-6)Gal(b1-4)GlcNAc(b1-2)[Neu5Ac(a2-6)Gal(b1-4)GlcNAc(b1-4)]Man(a1-3)[GlcNAc(b1-4)][Neu5Ac(a2-6)Gal(b1-4)GlcNAc(b1-4)Man(a1-6)]Man(b1-4)GlcNAc(b1-4)GlcNAc", "summary_of_the_method": "as §1"}, "[24]": {"target": "Neu5Ac(a2-6)Gal(b1-4)GlcNAc(b1-2)[Neu5Ac(a2-6)Gal(b1-4)GlcNAc(b1-6)]Man(a1-6)[Neu5Ac(a2-6)Gal(b1-4)GlcNAc(b1-2)Man(a1-3)][GlcNAc(b1-4)]Man(b1-4)GlcNAc(b1-4)GlcNAc", "summary_of_the_method": "as §1"}, "[25]": {"target": "Neu5Ac(a2-6)Gal(b1-4)GlcNAc(b1-3)Gal(b1-4)GlcNAc(b1-3)Gal(b1-4)GlcNAc(b1-2)Man(a1-3)[Neu5Ac(a2-6)Gal(b1-4)GlcNAc(b1-3)Gal(b1-4)GlcNAc(b1-3)Gal(b1-4)GlcNAc(b1-2)Man(a1-6)]GalNAc", "summary_of_the_method": "as §1"}, "[26]": {"target": "Neu5Ac(a2-6)Gal(b1-4)GlcNAc(b1-3)GalNAc", "summary_of_the_method": "as §1"}, "[27]": {"target": "Neu5Ac(a2-8)Neu5Ac(a2-8)Neu5Ac(a2-3)Gal(b1-4)Glc", "summary_of_the_method": "as §1"}}, "note": "The entries come from a sample that favours the strongest signals as a whole."}
{"binder": "B1", "values": [{"measurement": "glycan array binding signal (z-score)", "setting": "[1]", "result": -0.268}, {"measurement": "glycan array binding signal (z-score)", "setting": "[2]", "result": -0.074}, {"measurement": "glycan array binding signal (z-score)", "setting": "[3]", "result": -0.174}, {"measurement": "glycan array binding signal (z-score)", "setting": "GalNAc(a1-3)GalNAc", "result": -0.06}, {"measurement": "glycan array binding signal (z-score)", "setting": "GalNAc(b1-3)GlcNAc", "result": -0.454}, {"measurement": "glycan array binding signal (z-score)", "setting": "GalNAc(b1-4)GlcNAc", "result": 3.09}, {"measurement": "glycan array binding signal (z-score)", "setting": "GalNAc3S(b1-4)GlcNAc3S", "result": -0.279}, {"measurement": "glycan array binding signal (z-score)", "setting": "[4]", "result": -0.654}, {"measurement": "glycan array binding signal (z-score)", "setting": "[5]", "result": 0.23}, {"measurement": "glycan array binding signal (z-score)", "setting": "[6]", "result": -0.604}, {"measurement": "glycan array binding signal (z-score)", "setting": "[7]", "result": 3.02}, {"measurement": "glycan array binding signal (z-score)", "setting": "[8]", "result": 2.43}, {"measurement": "glycan array binding signal (z-score)", "setting": "[9]", "result": 1.65}, {"measurement": "glycan array binding signal (z-score)", "setting": "[10]", "result": 2.73}, {"measurement": "glycan array binding signal (z-score)", "setting": "[11]", "result": -0.41}, {"measurement": "glycan array binding signal (z-score)", "setting": "[12]", "result": -0.639}, {"measurement": "glycan array binding signal (z-score)", "setting": "[13]", "result": 0.113}, {"measurement": "glycan array binding signal (z-score)", "setting": "Man(a1-6)Man", "result": 0.531}, {"measurement": "glycan array binding signal (z-score)", "setting": "[14]", "result": -0.316}, {"measurement": "glycan array binding signal (z-score)", "setting": "[15]", "result": -0.38}, {"measurement": "glycan array binding signal (z-score)", "setting": "[16]", "result": -0.496}, {"measurement": "glycan array binding signal (z-score)", "setting": "[17]", "result": -0.905}, {"measurement": "glycan array binding signal (z-score)", "setting": "[18]", "result": -0.347}, {"measurement": "glycan array binding signal (z-score)", "setting": "[19]", "result": 1.35}, {"measurement": "glycan array binding signal (z-score)", "setting": "[20]", "result": -0.737}, {"measurement": "glycan array binding signal (z-score)", "setting": "[21]", "result": -0.425}, {"measurement": "glycan array binding signal (z-score)", "setting": "[22]", "result": -0.09}, {"measurement": "glycan array binding signal (z-score)", "setting": "[23]", "result": 0.481}, {"measurement": "glycan array binding signal (z-score)", "setting": "[24]", "result": 0.863}, {"measurement": "glycan array binding signal (z-score)", "setting": "[25]", "result": 3.17}, {"measurement": "glycan array binding signal (z-score)", "setting": "[26]", "result": 0.841}, {"measurement": "glycan array binding signal (z-score)", "setting": "[27]", "result": -0.141}]}
